Reference: the supplement of paper PMC11732987, “Enantioselective OTUD7B fragment discovery through chemoproteomics screening and high-throughput optimisation” (Communications Chemistry, 2025)

How the values were obtained:
Experiment in all cases: log2 ratio of Biotin-Ahx-Ub-VS probe labelling (fragment/DMSO); higher = less target engagement (more negative = stronger competition), active = hit call of the paper (q ≤ 0.05, log2 ratio ≤ -1)
Settings in all cases: compound concentration: 200 uM; treatment time: 3 h
OTUD6B = biological target: T1, OTUD6B (UniProt Q8N6M0)
T1 sequence (whole entry): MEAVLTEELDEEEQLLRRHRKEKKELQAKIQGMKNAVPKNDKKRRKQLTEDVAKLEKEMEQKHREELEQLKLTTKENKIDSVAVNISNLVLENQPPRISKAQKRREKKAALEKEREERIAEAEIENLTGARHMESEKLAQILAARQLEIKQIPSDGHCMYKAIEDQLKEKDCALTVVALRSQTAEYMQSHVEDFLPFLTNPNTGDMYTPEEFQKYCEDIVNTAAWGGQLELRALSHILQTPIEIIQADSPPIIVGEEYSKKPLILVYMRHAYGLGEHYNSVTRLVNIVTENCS
Summary of the method: (§1)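 In triplicate, 495 µg of HEK293T lysate per sample was incubated with fragment at 200 µM or vehicle for 3 h. Biotin-Ahx-Ub-VS was then added to 0.5 µM final for 1 h, and labelled DUBs were captured with NeutrAvidin, digested with LysC and trypsin, and measured by diaPASEF LC-MS/MS. Data are average log2 fragment/vehicle ratios by unpaired t-test from global-median-normalised Spectronaut label-free quantities, restricted to proteins with ≥2 unique peptides.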

OTUD7B = biological target: T2, OTUD7B (UniProt Q6GQQ9)
T2 sequence (whole entry): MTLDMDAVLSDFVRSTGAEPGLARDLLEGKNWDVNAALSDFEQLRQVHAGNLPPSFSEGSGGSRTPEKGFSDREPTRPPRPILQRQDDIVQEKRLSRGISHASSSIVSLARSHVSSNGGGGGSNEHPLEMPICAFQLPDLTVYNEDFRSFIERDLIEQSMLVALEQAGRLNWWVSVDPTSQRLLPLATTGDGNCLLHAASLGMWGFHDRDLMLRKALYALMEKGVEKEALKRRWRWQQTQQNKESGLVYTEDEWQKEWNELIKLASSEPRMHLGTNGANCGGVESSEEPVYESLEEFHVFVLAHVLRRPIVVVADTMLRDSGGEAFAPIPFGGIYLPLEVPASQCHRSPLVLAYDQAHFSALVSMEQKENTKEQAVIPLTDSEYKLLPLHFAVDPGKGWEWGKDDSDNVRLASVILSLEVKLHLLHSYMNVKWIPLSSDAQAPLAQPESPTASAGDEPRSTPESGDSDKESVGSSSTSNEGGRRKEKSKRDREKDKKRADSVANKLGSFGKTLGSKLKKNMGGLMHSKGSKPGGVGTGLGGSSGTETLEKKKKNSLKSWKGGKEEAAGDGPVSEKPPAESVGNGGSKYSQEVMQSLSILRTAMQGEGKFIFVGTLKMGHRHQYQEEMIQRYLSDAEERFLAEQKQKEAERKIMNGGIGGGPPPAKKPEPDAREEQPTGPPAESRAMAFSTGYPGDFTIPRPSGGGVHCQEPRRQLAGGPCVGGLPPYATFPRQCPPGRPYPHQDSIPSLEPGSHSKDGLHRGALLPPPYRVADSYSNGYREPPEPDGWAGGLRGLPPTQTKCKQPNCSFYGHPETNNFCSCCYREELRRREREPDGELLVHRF
Summary of the method: as §1

PRPF8 = PRPF8 (UniProt Q6P2Q9)
Summary of the method: as §1

PSMD7 = biological target: T3, PSMD7 (UniProt P51665)
T3 sequence (whole entry): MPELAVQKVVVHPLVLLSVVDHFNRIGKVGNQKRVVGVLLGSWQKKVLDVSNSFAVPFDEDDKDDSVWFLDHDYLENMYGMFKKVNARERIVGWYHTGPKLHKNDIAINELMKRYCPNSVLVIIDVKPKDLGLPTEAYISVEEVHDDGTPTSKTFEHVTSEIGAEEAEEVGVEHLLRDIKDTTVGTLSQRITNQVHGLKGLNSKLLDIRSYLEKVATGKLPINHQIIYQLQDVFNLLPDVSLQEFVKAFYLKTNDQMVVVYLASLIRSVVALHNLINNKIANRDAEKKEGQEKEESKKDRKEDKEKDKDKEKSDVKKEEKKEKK
Summary of the method: as §1

UCHL1 = UCHL1 (UniProt P09936)
Summary of the method: as §1

UCHL3 = biological target: T4, UCHL3 (UniProt P15374)
T4 sequence (whole entry): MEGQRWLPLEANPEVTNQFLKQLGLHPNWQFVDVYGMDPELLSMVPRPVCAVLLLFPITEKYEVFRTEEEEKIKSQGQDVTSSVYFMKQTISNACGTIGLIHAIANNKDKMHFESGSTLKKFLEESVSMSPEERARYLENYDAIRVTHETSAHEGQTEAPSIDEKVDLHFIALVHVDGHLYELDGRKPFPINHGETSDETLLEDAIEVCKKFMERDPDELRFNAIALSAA
Summary of the method: as §1

UCHL5 = biological target: T5, UCHL5 (UniProt Q9Y5K5)
T5 sequence (whole entry): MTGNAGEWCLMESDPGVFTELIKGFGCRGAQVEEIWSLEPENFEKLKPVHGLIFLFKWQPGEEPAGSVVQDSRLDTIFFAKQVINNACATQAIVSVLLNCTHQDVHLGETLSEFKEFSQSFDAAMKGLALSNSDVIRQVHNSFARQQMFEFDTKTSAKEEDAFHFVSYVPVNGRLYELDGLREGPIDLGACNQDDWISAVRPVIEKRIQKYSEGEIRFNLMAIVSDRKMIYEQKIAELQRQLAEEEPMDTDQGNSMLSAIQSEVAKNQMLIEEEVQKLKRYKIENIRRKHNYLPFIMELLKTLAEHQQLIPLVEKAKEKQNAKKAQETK
Summary of the method: as §1

USP10 = USP10 (UniProt Q14694)
Summary of the method: as §1

USP15 = biological target: T6, USP15 (UniProt Q9Y4E8)
T6 sequence (whole entry): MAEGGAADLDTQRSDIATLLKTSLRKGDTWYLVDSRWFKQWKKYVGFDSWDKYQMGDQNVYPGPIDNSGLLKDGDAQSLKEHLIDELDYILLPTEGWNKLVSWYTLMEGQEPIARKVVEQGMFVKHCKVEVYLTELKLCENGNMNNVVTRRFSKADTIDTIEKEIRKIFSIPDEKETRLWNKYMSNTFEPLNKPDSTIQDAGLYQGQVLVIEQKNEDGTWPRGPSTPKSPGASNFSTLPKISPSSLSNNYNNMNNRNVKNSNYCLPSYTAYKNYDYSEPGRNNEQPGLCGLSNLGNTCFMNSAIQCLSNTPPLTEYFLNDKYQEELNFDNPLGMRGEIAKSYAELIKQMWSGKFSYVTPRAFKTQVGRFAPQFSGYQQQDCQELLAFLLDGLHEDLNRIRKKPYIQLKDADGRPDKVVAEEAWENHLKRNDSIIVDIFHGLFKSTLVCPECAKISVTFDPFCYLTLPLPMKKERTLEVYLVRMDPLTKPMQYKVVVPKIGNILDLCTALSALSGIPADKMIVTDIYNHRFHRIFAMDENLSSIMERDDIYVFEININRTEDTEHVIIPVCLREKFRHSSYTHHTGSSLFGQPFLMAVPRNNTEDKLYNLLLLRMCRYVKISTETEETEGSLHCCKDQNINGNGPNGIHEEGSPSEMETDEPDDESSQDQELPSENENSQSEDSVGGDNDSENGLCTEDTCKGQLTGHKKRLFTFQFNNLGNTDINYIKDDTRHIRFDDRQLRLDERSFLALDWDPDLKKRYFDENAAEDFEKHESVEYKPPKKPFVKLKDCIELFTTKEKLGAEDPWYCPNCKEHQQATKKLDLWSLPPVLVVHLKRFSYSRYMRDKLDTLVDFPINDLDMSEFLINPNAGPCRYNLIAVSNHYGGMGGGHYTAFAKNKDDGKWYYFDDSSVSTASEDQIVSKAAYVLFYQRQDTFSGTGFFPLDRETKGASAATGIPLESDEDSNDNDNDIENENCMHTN
Summary of the method: as §1

USP16 = USP16 (UniProt Q9Y5T5)
Summary of the method: as §1

Measured: log2 ratio of Biotin-Ahx-Ub-VS probe labelling

Chain of UCHL1 (P09936 whole entry, looked up): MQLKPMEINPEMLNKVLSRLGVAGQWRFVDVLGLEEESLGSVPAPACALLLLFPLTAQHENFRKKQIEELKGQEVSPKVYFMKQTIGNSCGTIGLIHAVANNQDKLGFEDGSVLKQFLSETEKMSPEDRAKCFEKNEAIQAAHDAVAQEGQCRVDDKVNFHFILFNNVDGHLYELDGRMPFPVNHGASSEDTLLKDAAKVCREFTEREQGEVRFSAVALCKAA
Chain of USP10 (Q14694 whole entry): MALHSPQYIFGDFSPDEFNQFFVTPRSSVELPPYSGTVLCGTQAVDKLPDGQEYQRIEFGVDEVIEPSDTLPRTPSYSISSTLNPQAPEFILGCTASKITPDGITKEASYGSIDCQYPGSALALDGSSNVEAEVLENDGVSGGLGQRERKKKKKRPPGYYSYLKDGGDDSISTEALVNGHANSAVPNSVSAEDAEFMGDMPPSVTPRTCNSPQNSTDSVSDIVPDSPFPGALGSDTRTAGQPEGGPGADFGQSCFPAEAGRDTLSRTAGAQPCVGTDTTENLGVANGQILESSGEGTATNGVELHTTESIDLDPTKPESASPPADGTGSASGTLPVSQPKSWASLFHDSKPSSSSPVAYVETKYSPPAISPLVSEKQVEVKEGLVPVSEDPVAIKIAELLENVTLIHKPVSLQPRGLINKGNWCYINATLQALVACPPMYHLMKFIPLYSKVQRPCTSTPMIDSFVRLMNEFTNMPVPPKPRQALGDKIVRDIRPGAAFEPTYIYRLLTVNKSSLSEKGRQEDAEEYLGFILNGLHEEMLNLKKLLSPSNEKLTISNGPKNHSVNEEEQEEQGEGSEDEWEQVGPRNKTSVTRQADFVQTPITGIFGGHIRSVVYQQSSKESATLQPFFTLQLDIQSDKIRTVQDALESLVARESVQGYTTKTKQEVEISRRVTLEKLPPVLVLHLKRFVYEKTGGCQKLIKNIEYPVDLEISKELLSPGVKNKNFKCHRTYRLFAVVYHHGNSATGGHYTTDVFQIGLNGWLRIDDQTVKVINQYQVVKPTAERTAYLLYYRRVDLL
Chain of USP16 (Q9Y5T5 whole entry, looked up): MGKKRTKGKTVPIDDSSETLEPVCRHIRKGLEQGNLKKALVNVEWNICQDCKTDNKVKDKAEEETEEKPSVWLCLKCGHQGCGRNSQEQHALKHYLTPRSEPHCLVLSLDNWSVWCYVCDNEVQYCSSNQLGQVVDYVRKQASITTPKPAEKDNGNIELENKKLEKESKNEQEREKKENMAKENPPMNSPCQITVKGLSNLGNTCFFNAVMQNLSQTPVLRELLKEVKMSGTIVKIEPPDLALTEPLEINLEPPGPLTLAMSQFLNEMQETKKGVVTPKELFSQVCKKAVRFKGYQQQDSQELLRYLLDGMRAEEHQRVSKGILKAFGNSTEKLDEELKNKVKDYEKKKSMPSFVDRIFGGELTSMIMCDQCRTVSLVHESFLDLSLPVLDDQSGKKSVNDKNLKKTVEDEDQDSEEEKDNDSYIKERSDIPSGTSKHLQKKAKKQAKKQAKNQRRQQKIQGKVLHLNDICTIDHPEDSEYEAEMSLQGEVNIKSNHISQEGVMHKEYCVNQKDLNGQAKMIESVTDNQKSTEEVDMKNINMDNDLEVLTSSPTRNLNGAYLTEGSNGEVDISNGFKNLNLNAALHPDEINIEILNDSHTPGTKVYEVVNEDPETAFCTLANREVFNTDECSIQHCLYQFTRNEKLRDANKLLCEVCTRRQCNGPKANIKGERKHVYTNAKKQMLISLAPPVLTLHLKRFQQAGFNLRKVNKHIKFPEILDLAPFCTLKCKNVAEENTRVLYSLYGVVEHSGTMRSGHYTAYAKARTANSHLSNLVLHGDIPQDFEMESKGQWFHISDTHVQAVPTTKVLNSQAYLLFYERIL

O=C(CCl)N1CCOC2(CCC2)C1
active: OTUD7B -1.29 | UCHL1 -1.53
inactive: OTUD6B 0.01 | PRPF8 -0.0922 | PSMD7 -0.254 | UCHL3 0.273 | UCHL5 -0.0117 | USP10 0.0764 | USP15 0.059 | USP16 0.246
